# Assay results taken from publication PMC11102862.
# Key:
# [1] = target: CD2 antigen cytoplasmic tail-binding protein 2 (UniProt O95400); experiment: cross-link between two proteins; cross-linking mass spectrometry
# [2] = target: U5 small nuclear ribonucleoprotein 40 kDa protein (UniProt Q96DI7); experiment: as above
# [3] = target: Pre-mRNA-processing-splicing factor 8 (UniProt Q6P2Q9); experiment: as above
# [4] = target: Thioredoxin-like protein 4A (UniProt P83876); experiment: as above
# [5] = target: U5 small nuclear ribonucleoprotein TSSC4 (UniProt Q9Y5U2); experiment: cross-linking mass spectrometry
# Sequence of U5 small nuclear ribonucleoprotein TSSC4 (Q9Y5U2 whole entry): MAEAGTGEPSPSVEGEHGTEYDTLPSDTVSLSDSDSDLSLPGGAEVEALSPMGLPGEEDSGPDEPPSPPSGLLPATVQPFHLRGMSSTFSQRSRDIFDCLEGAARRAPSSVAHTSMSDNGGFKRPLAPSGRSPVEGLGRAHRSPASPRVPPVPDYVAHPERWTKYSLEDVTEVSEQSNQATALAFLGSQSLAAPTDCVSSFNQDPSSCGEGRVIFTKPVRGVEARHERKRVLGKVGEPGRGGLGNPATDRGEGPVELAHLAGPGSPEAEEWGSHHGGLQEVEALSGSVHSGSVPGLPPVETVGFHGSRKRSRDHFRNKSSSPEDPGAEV
# Sequence of U5 small nuclear ribonucleoprotein 40 kDa protein (Q96DI7 whole entry): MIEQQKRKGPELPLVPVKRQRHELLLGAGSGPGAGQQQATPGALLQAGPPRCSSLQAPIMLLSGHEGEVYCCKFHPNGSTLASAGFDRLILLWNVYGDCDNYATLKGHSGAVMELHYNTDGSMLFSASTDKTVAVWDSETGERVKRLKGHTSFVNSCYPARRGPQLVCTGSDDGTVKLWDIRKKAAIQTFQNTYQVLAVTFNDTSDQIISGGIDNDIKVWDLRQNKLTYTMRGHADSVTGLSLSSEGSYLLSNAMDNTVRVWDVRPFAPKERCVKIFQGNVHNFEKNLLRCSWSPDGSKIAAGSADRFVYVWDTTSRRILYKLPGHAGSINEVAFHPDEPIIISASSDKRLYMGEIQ
# Sequence of Thioredoxin-like protein 4A (P83876 whole entry): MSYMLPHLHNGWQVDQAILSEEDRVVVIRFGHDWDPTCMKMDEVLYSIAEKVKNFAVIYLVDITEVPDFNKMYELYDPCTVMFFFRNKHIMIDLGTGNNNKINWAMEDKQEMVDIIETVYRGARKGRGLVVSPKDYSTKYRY
# Sequence of CD2 antigen cytoplasmic tail-binding protein 2 (O95400 whole entry): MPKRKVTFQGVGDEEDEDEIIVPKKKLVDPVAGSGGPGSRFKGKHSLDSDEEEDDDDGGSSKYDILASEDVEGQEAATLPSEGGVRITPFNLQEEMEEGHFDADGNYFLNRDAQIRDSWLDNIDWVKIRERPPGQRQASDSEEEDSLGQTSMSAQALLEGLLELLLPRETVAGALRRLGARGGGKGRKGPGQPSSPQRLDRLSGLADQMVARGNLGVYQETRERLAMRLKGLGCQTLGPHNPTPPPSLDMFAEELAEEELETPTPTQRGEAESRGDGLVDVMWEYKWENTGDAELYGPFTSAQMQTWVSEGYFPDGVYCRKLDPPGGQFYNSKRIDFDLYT
substance,measurement,setting,value
"Pre-mRNA-processing factor 6, O94906",listed as a hit,[1],yes
same,listed as a hit,[2],yes
"CD2 antigen cytoplasmic tail-binding protein 2, O95400",listed as a hit,[3],yes
same,listed as a hit,[4],yes
same,listed as a hit,[2],yes
"U5 small nuclear ribonucleoprotein 200 kDa helicase, O75643",listed as a hit,[5],yes
